Compound activity deposited in PubChem by Broad Institute.
EWS-Fli block: blocks EWS/Fli oncoprotein-driven transcription. inhibition, % at 12.6 µM. A673 NR0B1-luciferase reporter, viability-normalised. AID 651661. actives 0.67% (n = 350,000);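 active = mean inhibition of at least 50% after viability correction, with every replicate also passing that limit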;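 note: firefly luciferase signal divided by Alamar Blue viability fluorescence both relative to DMSO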
rRNA inh HTS: inhibitors of bacterial rRNA selective over humanized ribosomes; actives 1.6% (n = 350,000); GFP signal change (wild-type ribosome), % (test concentration not listed); E. coli WT GFP vs humanized-ribosome RFP mutants, fluorescence, 24 h; hits give low values; DMSO median 0, no signal -100;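 active = significant combined selectivity score with lowered wild-type GFP, culture density cut under 30%, mutant RFP and density less affected; inactive = any of these conditions unmet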
SIRT5 block: inhibitors of human sirtuin-5 desuccinylase. Q9NXA8. Purified SirT5, succinyl-peptide AMC, trypsin-coupled fluorescence. inhibition, % at 15 µM. actives 1.1% (n = 330,000). AID 652115; in the data active = inhibition above about 15%
Target sequence (Q9NXA8 whole entry, looked up): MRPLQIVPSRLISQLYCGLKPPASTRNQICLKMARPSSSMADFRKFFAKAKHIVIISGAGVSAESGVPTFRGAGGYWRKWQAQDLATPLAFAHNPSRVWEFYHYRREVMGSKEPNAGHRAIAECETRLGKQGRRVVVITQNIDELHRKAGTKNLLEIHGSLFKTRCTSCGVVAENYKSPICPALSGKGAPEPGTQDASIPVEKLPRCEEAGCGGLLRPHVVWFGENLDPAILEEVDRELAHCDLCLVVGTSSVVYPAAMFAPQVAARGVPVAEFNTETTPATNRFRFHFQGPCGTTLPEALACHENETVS
PGC1a acetyl inh: PGC1a acetylation modulation, inhibitor mode. U2OS PGC1a acetylation, AlphaScreen anti-acetyl-lysine; with virally co-expressed GCN5 acetyltransferase. actives 0.17% (n = 350,000). inhibition, % at 15.6 µM;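 active = every replicate shows inhibition of at least 40%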
LGR2 antag: blocks bursicon-induced cAMP signaling via Drosophila LGR2; AID 720647; HEK293 LGR2, CRE-luciferase, bursicon-stimulated, 4 h; actives 0.35% (n = 380,000); inhibition, % at 9.99 µM;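 active = drop in luminescence signal, shown as inhibition above about 50% in the replicate tests, limit read from the data, passing the limit was not always enough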;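 note: agonist challenge used bursicon conditioned medium at about half maximal strength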
PAX8 inh HTS: lowers PAX8-driven luciferase in RMG-I cells. RMG-I TPO-luciferase reporter, SteadyGlo, 24 h. inhibition, % at 12.6 µM. actives 1.2% (n = 360,000). AID 652154;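 active = mean replicate inhibition at least 60% with every replicate also reaching 60%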;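 note: luciferase light reporting Pax8 driven TPO promoter activity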
Hits are given with their value; i = inactive; nt = no result shown. Only some compounds are listed: those with a hit (about 3.4% of all), similar ones and a draw of the others.

SMILES | EWS-Fli block | rRNA inh HTS | SIRT5 block | PGC1a acetyl inh | LGR2 antag | PAX8 inh HTS
COc1cccc(NC(=O)N(C)C[C@@H]2Oc3cc(C#Cc4ccc(F)cc4)ccc3S(=O)(=O)N([C@@H](C)CO)C[C@@H]2C)c1 | i | i | i | i | i | nt
Oc1cccc(C(Nc2nccs2)c2ccc3cccnc3c2O)c1 (stereo not given) | i | i | i | i | i | 75
C[C@@H]1CN([C@@H](C)CO)C(=O)c2cccc(NS(=O)(=O)c3ccc(Cl)cc3)c2O[C@@H]1CN(C)Cc1ccc(-c2ccccc2)cc1 | i | i | i | i | i | 65
C[C@@H]1CN([C@H](C)CO)S(=O)(=O)c2ccc(C#CC3CC3)cc2O[C@@H]1CN(C)C | i | i | i | i | i | nt
CCC(=O)N1CCC2(CC1)CN(Cc1cc(F)ccc1F)[C@H](CO)c1[nH]c3cc(OC)ccc3c12 | i | i | i | i | i | i
C[C@H]1CC(=O)N[C@H](c2ccccc2)C/C=C\C[C@H](c2ccc3c(c2)OCO3)NC1=O | nt | i | nt | nt | nt | nt
CCc1nnc(NC(=O)CSc2nnc(COc3cccc(C)c3)o2)s1 | nt | nt | nt | i | nt | i
Cc1ccc2cc(CN(Cc3ccc(F)cc3)Cc3nnnn3C3CCCC3)c(=O)[nH]c2c1 | i | i | 29 | nt | i | nt
O=C(NN1C(=O)C2C3C=CC(C4CC34)C2C1=O)c1cccc(Br)c1 (stereo not given) | i | -25 | i | nt | i | i
CC1CCN(S(=O)(=O)c2ccc(C(=O)Nc3nnc(C4=COCCO4)o3)cc2)CC1 | i | -23 | i | i | i | i
COc1ccc(NC(=S)NCc2ccc3c(c2)OCO3)cc1 | 65 | i | i | i | i | i
O=C(Nc1cccc(F)c1)N1C[C@H]2[C@@H](c3ccccc31)[C@@H](CO)N2C(=O)Cc1ccccn1 | i | i | i | i | i | i
COc1ccccc1-c1cc2nc(-c3ccccc3)cc(N3CCN(C(=O)c4ccoc4)CC3)n2n1 | i | i | i | nt | i | 67
O=C(CN1CCOCC1)N1CC[C@@H]2[C@@H](CO)Nc3ccc(-c4ccc(F)cc4)cc3[C@@H]21 | i | i | i | i | i | i
N#C[C@@H]1[C@H](c2ccccc2C2=CCCCC2)[C@H](CO)N1C(=O)Cc1ccncc1 | i | i | i | 45 | i | nt
Cn1nc(-c2ccccn2)nc2c(=O)n(C)c(=O)nc1-2 | i | i | i | 79.6 | 102.5 | 105.2
COc1ccc(S(=O)(=O)Nc2ccc3c(c2)C(=O)N([C@@H](C)CO)C[C@H](C)[C@@H](CN(C)C(=O)C2CCCCC2)OCCCC[C@@H](C)O3)cc1 | i | i | i | i | i | i
COc1ccc(Cl)cc1NC(=S)NCCc1ccc(S(N)(=O)=O)cc1 | i | i | i | i | i | i
C[C@H](CO)N1C[C@H](C)[C@H](CN(C)Cc2ccc(C(=O)O)cc2)OCCCC[C@H](C)Oc2ccc(NC(=O)CCCN(C)C)cc2C1=O | i | i | i | i | i | i
Cc1ccc(S(=O)c2ccc([N+](=O)[O-])c3nonc23)cc1 (stereo not given) | i | i | 15 | i | i | i
Brc1ccc2[nH]c3c(c2c1)CCC3 | i | -16 | i | i | nt | i
Nc1c(Cl)ncnc1N/N=C/c1ccccn1 | nt | nt | nt | nt | i | 67
CCC(=O)NC(c1ccccc1OC)c1ccc2cccnc2c1O (stereo not given) | nt | nt | nt | i | nt | nt
COc1ccc(S(=O)(=O)Nc2ccc3c(c2)C(=O)N([C@@H](C)CO)C[C@@H](C)[C@@H](CN(C)C(=O)Nc2cccc4ccccc24)O3)cc1 | i | i | i | i | i | nt
Fc1ccc(-[n+]2nc(Nc3ccccc3)sc2-c2c3ccccc3cc3ccccc23)cc1 | i | i | nt | nt | i | 86
SMILES | EWS-Fli block | rRNA inh HTS | SIRT5 block | PGC1a acetyl inh | LGR2 antag | PAX8 inh HTS
C[C@@H]1CN(C)C(=O)c2cccnc2O[C@H]1CN(C)S(C)(=O)=O | nt | i | nt | nt | nt | nt
C[C@H](CO)N1C[C@H](C)[C@H](CN(C)Cc2ccc(Cl)c(Cl)c2)Oc2c(NS(=O)(=O)c3ccc(Cl)cc3)cccc2C1=O | i | nt | i | i | nt | 83
CO[C@H]1CN(C)C(=O)c2ccc(NC(=O)C3CC3)cc2OC[C@@H](C)N(Cc2cccc(F)c2)C[C@@H]1C | i | i | nt | i | i | i
C[C@H]1CCCCO[C@@H](CN(C)C(=O)Nc2ccc(C(F)(F)F)cc2)[C@@H](C)CN([C@@H](C)CO)C(=O)c2cc(NS(=O)(=O)c3ccc(Cl)cc3)ccc2O1 | i | i | i | i | i | i
O=C(N/N=C/c1ccco1)c1ccc(N2CCCC2=O)cc1 | nt | nt | nt | i | i | i
CCCC(=O)N(Cc1cc(=O)[nH]c2ccccc12)c1cccc(C)c1 | i | i | i | i | i | i
Cc1nc2c(-c3ccccc3)c[nH]n2c(=O)c1Cc1ccccc1 | i | -20.3 | i | i | i | i
COc1cccc(S(=O)(=O)Nc2ccc3c(c2)C(=O)N(C)C[C@H](OC)[C@H](C)CN[C@H](C)CO3)c1 | i | i | i | i | i | nt
CC(C)C1Nc2ccc(C(=O)O)cc2C2C=CCC21 (stereo not given) | i | i | 23 | nt | i | i
O=C(CNS(=O)(=O)c1ccccc1)NCC(=O)N1CCCCC1 | i | i | 15 | i | i | i
COc1ccc2nc3sc(C(=O)NCCN4CCc5ccccc5C4)cc3cc2c1 | i | i | i | i | i | i
CCCCc1c(O)nc(SCC(=O)c2ccccc2)n(-c2ccccc2)c1=O | i | -18 | i | i | i | i
COc1ccc(C(=O)Nc2cccc3cccnc23)cc1OC | i | i | 20 | i | i | nt
c1ccc(-c2csc3ncnc(NCc4ccccn4)c23)cc1 | i | nt | i | i | nt | i
COC(=O)CCC(=O)Nc1ccc(NC(=O)CCC(=O)OC)cc1 | nt | nt | nt | i | i | nt
COc1ccc(-c2onc(C)c2-c2ccc(C(=O)OC(C)C)o2)c(O)c1 | nt | nt | nt | 74 | nt | nt
CCOC(=O)c1cccc(NC(=O)c2ccc3c(c2)OCO3)c1 | 70.9 | i | 19.0 | nt | i | i
C[C@H]1CCCCO[C@@H](CN(C)C)[C@@H](C)CN([C@@H](C)CO)C(=O)c2cc(NS(=O)(=O)c3ccc(Cl)cc3)ccc2O1 | i | i | i | i | i | i
